Screening results: PubChem BioAssay, National Center for Advancing Translational Sciences (NCATS)
A selection: hits, their analogues and other compounds. The true share with any hit is near 7.3%.
NPC1 promoter act – activators of NPC1 promoter. AID 485313. Huh7 NPC1 promoter luciferase reporter, 24 h. Potency, µM (titrated, usually from 9.22 µM), without a hit: at the top dose activation, hits mostly activators. 320,000 compounds, 2.4% hits; note: % of control where 0% means no effect; nearly all actives have a fitted effect of over 60% in size
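Compounds in DMSO were transferred onto Huh7 NPC1-luciferase reporter cells pre-incubated 2 h; after 24 h at 37 °C, Amplite reagent was dispensed and luminescence recorded 10 min later.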
FLuc modulator – inhibits or activates purified firefly luciferase, miR-21 counter-screen; AID 588342; 360,000 compounds, 6.9% hits; purified FLuc, Km substrates, luminescence inhibition; P08659; Potency, µM (highest dose often 57.5 µM), for the others: at the top dose activity change, negative = inhibition, usual class: inhibitors;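 note: plate controls were vehicle for no effect and reference inhibitor for full effect; nearly all actives have a fitted effect of over 55% in size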
Target sequence (P08659 whole entry, looked up): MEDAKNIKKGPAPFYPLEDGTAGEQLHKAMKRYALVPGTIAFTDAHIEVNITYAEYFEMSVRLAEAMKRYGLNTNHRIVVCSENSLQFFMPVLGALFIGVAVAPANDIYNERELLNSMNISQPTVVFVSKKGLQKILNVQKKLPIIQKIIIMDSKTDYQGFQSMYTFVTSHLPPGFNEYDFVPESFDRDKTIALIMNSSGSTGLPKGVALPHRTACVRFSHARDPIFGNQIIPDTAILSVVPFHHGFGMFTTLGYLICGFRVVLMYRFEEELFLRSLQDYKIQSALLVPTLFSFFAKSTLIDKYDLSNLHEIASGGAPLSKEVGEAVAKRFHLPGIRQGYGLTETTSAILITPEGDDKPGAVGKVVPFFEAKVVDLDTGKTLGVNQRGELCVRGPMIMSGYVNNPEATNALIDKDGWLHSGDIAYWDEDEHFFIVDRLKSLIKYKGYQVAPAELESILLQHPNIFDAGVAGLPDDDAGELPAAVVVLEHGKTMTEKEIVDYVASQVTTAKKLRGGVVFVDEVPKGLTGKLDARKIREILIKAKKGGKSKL
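Purified P. pyralis luciferase, 10 nM final, with Km-level 10 uM D-luciferin and 10 uM ATP in 50 mM Tris acetate pH 7.5, 10 mM Mg acetate, 0.01% Tween-20, 0.05% BSA; 6-point qHTS titration about 60 µM downward; luminescence read.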
SMN2 splice enh – SMN2 splice variant enhancement; HEK293 SMN2-luciferase splicing reporter, luminescence, 30-36 h; Potency, µM (highest dose often 46.1 µM), for the others: top-dose activity change, positive = activation, hits mostly activators; 210,000 compounds, 2.8% hits; AID 1458; note: % of control where 0% means no effect; nearly all actives have a fitted effect of over 55% in size
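qHTS luciferase splicing reporter: luminescence rises when SMN2 exon 7 is included in transfected HEK293 cells. Compound exposure lasted 30-36 h at 37C, with 4.5 mM final sodium butyrate as control, followed by a ONE-Glo read.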
Rab9 promoter act – activators of Rab9 promoter; 320,000 compounds, 2.8% hits; Huh7 Rab9 promoter-luciferase reporter, luminescence, 24 h; Potency, µM (highest dose often 9.22 µM), for inactives: at the top dose activation, negative = inhibition, usual class: activators; note: % of control where 0% means no effect; nearly all actives have a fitted effect of over 60% in size
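Rab9 promoter-driven luciferase in stably transfected Huh7 cells; 1500 cells/well rested 2 h, exposed to compound in DMSO for 24 h at 37 °C, 5% CO2. Luminescence read 10 min after adding luciferase reagent at ambient temperature.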
ELG1 genotoxic – inducers of genotoxicity in HEK293T ELG1-luciferase cells; HEK293T ELG1-luciferase reporter, luminescence, 16 h; Potency, µM (top dose mostly 46 µM), for the others: at the top dose activity change, positive = activation, most hits filed as activators; 330,000 compounds, 1.3% hits; AID 504466; note: % of control where 0% means no effect; nearly all actives have a fitted effect of over 60% in size
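Genotoxicity was scored as increased ELG1-luciferase reporter signal, measured by ONE-Glo luminescence (30 min, room temperature). Compound or vehicle exposure of the HEK293T reporter cells lasted 16 hr at 37°C.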
uPA generation – cell surface uPA generation inhibition; cell surface uPA generation assay, qHTS; Potency, µM (top dose mostly 38.3 µM), for the others: top-dose activity change, negative = inhibition, usual class: inhibitors; 330,000 compounds, 0.31% hits; AID 540303; active = well fitted inhibition curve with a large enough effect; inconclusive = small, poorly fitted or top-dose-only effect; inactive = no such curve, though single readings can be large or run the other way; tested in mouse RAW 264.7 cells; note: % is set by controls: 0 for no effect and ±100 for the full control effect; nearly all actives have a fitted effect of over 55% in size
Starred values were filed as active, the others as inactive; ? = inconclusive; / = no result given; [ ] = dose if it differs, or a comment. Unless noted, calls come from the whole dose curve; as a rule, active = well fitted curve in the direction sought with a large enough effect; inconclusive = small, poorly fitted or top-dose-only effect, or another doubt; inactive = no such curve, though single readings can be large; an effect the other way counts as inactive or inconclusive. Potency is the fitted concentration of half-maximal effect.

SMILES	NPC1 promoter act	FLuc modulator	SMN2 splice enh	Rab9 promoter act	ELG1 genotoxic	uPA generation
COc1cccc2c(Nc3ccccc3C)cc(C)nc12	-4%	0%	/	-7%	-12%	-10%
Cc1[nH]c2ccc(C(=O)N3CCCCC3)cc2c1C	3.2µM*	19µM*	13µM*	3.2µM*	?	0%
Cc1cc(OCc2ccc(C(=O)n3cccn3)o2)ccc1Cl	?	?	11µM*	?	?	0%
Cc1cc(C)cc(N2C(=O)CS(=O)(=O)C23C(=O)N(Cc2ccc(F)cc2)c2ccc(C)cc23)c1 (configuration not stated)	/	3%	/	/	/	/
C[n+]1c(/C=C/c2ccc3c(c2)OCO3)ccc2ccccc21	8%	11µM*	-95%	15%	?	0%
Nc1nc(NC(=O)c2ccc(Cl)cc2)nn1-c1ccccc1	8%	19µM*	17%	10%	-3%	-3%
NC(=O)c1c(NC(=O)c2cccs2)sc2c1CCCCCC2	?	4.8µM*	?	3.2µM*	6%	-18%
c1ccc2[nH]c(NCc3ccc4c(c3)OCO4)nc2c1	?	3.4µM*	/	?	?	-11%
O=C(/C=C/c1ccco1)Nc1ccc2nn(-c3ccccc3)nc2c1	22%	-18%	16%	?	1%	-3%
COc1ccc2nc(N3CCC(O)CC3)c(C#N)cc2c1	19%	15µM*	-9%	5%	6%	-4%
Cc1nc2sc3c(c2c(=O)o1)CCC3	0%	4%	-7%	-3%	-2%	3%
O=c1c2oc3ccccc3c2n(Cc2ccccc2)c(=O)n1Cc1ccc2c(c1)OCO2	/	5%	/	/	/	/
CCN(CC)c1ccc(/C=N/NC(=O)c2ccc(Br)o2)cc1	2.2µM*	3µM*	11µM*	3.2µM*	?	-12%
Cc1cccc(N2CCN(C(=O)c3noc4c3CCCCC4)CC2)c1C	/	2%	/	/	/	/
CCOC(=O)c1c(SCC(=O)Nc2nccs2)nc(C)c(C)c1C	2.8µM*	-1%	/	2.5µM*	?	-24%
Cc1cccc(NC(=O)c2ccccc2C(=O)O)c1	-3%	2%	8%	2%	2%	-1%
Cc1cc(C)nc(SC/C=C/c2ccccc2)n1	11%	?	/	12%	11%	15%
Clc1ccccc1Nc1ncnc2c1nc1n2CCCCC1	/	17µM*	/	/	/	/
O=C(Nc1ccc2nc(-c3cccs3)[nH]c2c1)c1ccco1	27%	7.6µM*	?	?	4%	-9%
Cc1ccc(S(=O)(=O)N(C)C)cc1NC(=O)COc1ccc(-c2nnco2)cc1	-6%	17µM*	/	-2%	-2%	2%
O=c1oc(-c2ccccc2F)nc2scc(-c3ccccc3)c12	18%	4.8µM*	/	?	?	-3%
O=C(Cn1nnc(-c2ccccc2)n1)Nc1ccc2c(c1)OCO2	6%	0%	-10%	3%	-1%	5%
O=C(/C=C/c1cccs1)c1ccc(N2CCOCC2)cc1	3.5µM*	0.24µM*	255%	2.2µM*	?	?
CC1CCN(C(=O)c2cc(S(=O)(=O)N3CCOCC3)ccc2N2CCCC2)CC1	1%	5%	/	1%	-2%	-5%
Cc1cc(Cl)ccc1OCC(=O)NCc1ccncc1	-4%	-8%	-31%	-4%	1%	-5%
SMILES	NPC1 promoter act	FLuc modulator	SMN2 splice enh	Rab9 promoter act	ELG1 genotoxic	uPA generation
Nc1nc(SCC(=O)c2ccc(Br)cc2)c2[nH]cnc2n1	/	/	-13%[9.22 µM]	/	/	/
CCCCCNC1=CC(=O)CC(c2ccccc2)C1 (configuration not stated)	-4%	-5%	13%	1%	3%	-17%
O=C(NCCCN1CCOCC1)c1cc(-c2ccccc2)nc2ccccc12	-2%	-3%	/	-1%	8%	-5%
O=C(CCc1nnc2n(Cc3ccccc3Cl)c(=O)c3ccccc3n12)Nc1ccccc1	/	1%	9%	/	/	/
O=C(/C=C/c1ccc(Cl)cc1Cl)c1nc2ccccc2[nH]1	0%	0.24µM*	-29%	0%	2%	-1%
O=C(Nc1ccc(/C=C/c2nc3ccccc3o2)cc1)c1c(F)cccc1F	3.2µM*	2.1µM*	8.9µM*	2µM*	1.5µM*	1%
COc1ccc(N2CCN(C(=O)c3ccc(CS(=O)(=O)c4ccc(OC)cc4)o3)CC2)cc1	0%	0%	-10%	-5%	-9%	-7%
COc1ccc(OC)c(C(=O)c2ccc(C(=O)Nc3ccc(NC(C)=O)cc3)cc2)c1	-3%	3%	/	8%	?	14%
COCCNc1nnc(SC(C)C(=O)Nc2ccc(-c3nc4ccc(C)cc4s3)cc2)s1 (configuration not stated)	1.6µM*	3µM*	/	0.28µM*	?	-1%
COc1cccc(Nc2nc(-c3ccc4c(c3)OCCO4)cs2)c1	?	3.4µM*	14µM*	3.2µM*	?	-1%
NC(=O)CN1CCN(c2nc(-c3ccc(F)cc3)cs2)CC1	-2%	?	-10%	4%	-1%	-4%
O=C(Nc1sc(-c2ccccc2)cc1C(=O)O)c1ccccc1	3.2µM*	?	/	2.8µM*	23%	-1%
O=c1c2cc(-c3ccccc3)sc2nc2n1CCC2	0.5µM*	3µM*	3.2µM*	0.63µM*	1.2µM*	/
CCOc1ccc(C(=O)Nc2cc(-c3nc4cc(OC)ccc4o3)ccc2C)cc1[N+](=O)[O-]	/	6.7µM*	17%	/	/	/
Cc1ccc(CNC(=O)c2ccc(-c3nc(CS(=O)(=O)c4ccc(C)cc4)c(C)o3)cc2)cc1	/	-8%	/	/	/	/
O=C(COc1ccc2ccccc2c1)NC1CC1	11%	17µM*	-14%	?	17%	3%
CCCCNC(=O)CN1C(=O)c2cccnc2Sc2ccccc21	/	5%	/	/	/	/
Cc1ccc(SCc2ccc(C(=O)N3CCCC3)cc2)cc1	25%	17µM*	?	?	13%	1%
Cc1ccc(-c2nnc(SCC(=O)NC3CCCC3)nc2-c2ccc(C)cc2)cc1	/	-9%	/	/	/	/
O=C(Nc1ccc2c(c1)CCC2)c1ccc(F)cc1	0.71µM*	1.1µM*	2.2µM*	0.45µM*	1.6µM*	-2%
C=CCn1c(=O)c2ccccc2n2c(SCc3nc4ccccc4s3)nnc12	5%	12µM*	-26%	?	?	-5%
O=C(NCCNC(=O)Nc1ccc(Cl)cc1)Nc1ccc(Cl)cc1	/	/	/	/	/	8%
COc1cc(NC(=O)n2ncc3cc(Cl)ccc32)cc(OC)c1	18%	12µM*	/	?	?	-14%
